Experimental data published in PubChem BioAssay (NCI).
The panel holds about 83,000 compounds, 20% with a hit somewhere; the sample as a whole holds those more often.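 Single-dose data. Exposure time 48 hours. Values below 10 considered active.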 A number with no mark means an inactive call. Calls of active or inactive are those of the source.

tested on: SW-620 colon; experiment: NCI-60 one-dose screen, 48 h (100 = growth as untreated, 0 = no growth, -100 = all killed); conditions: 10 µM unless noted
Protocol: Growth inhibition of the SW-620 human tumor cell line is measured as a screen for anti-cancer activity. Cells are grown in 96 well plates and exposed to the test compound for 48 hours. Compounds are tested at a single concentration, which is 10^-5 M for most compounds. The reported endpoint is percent growth (GI% or GIPRCNT), where numbers from 0 - 100% represent growth inhibition, and numbers from -100% - 0 represent cell death. For example, a value of 40 represents 60% growth inhibition. A value of 0 means no net growth occurred over the course of the experiment. A value of -40 indicates 40% of cells at the beginning of the experiment died by the end of the experiment. A value of -100 means all cells are dead at the end of the experiment.
NCI-60 Human Tumor Cell Lines Screen was performed using the standard one-dose NCI protocol, which is described in more detail at https://dtp.cancer.gov/discovery_development/nci-60/default.htm.
Compounds with GIPRCNT values below 10 were considered active. Activity score was based on GIPRCNT using the following formula: […]
Score is 0 for GIPRCNT values of 100 or above, 50 for GIPRCNT values of 0, and 100 for GIPRCNT values of -100.

SMILES	growth
O=C1Nc2cc(Cl)ccc2/C1=C\c1ccc(OCc2ccccc2)cc1	99.4%
Cc1ccc([C@H]2c3[nH]c4ccccc4c3C[C@H]3C(=O)N(CCCCCCC(=O)NO)CC(=O)N23)s1	51.9%
C[C@H](Nc1ncnc2ccc(-c3cnc(Cl)c(NS(C)(=O)=O)c3)cc12)c1ccccc1	1.48% (active)
CC(=O)Nc1cc(N2CCOCC2)c2nc(NC(=O)c3[nH]c(C)c(Cl)c3Cl)sc2c1	84.4%
COC(=O)c1ccc(NC2=C(Cl)C(=O)C(C)=C(C)C2=O)cc1	35.5%
C=C(C)[C@@H]1CC[C@]2(C(=O)O)CC[C@]3(C)[C@H](CC[C@@H]4[C@@]5(C)C/C(=C/c6ccccn6)C(=O)C(C)(C)[C@@H]5CC[C@]43C)[C@@H]12	27.9%
CCOP(=O)(OCC)OC[C@]12CCC(C)(C)CC1C1=CC[C@@H]3[C@@]4(C)CCCNC(C)(C)[C@@H]4CC[C@@]3(C)[C@]1(C)CC2 (stereo not given in full)	66.3%
CCOC(=O)c1c(NC(=O)c2ccc(C(F)(F)F)cc2)sc2c3c(ccc12)OCN(C)C3	-52.4% (active)
CCCCCCOC(=O)c1cc(-c2ccc(F)cc2)nc2ccccc12	93.5%
CCCCCCN1C=C/C(=C\C(=O)n2ccc3ccccc32)c2ccccc21	79.2%
CCOC(=O)c1c(NC(=O)c2cccc(C(F)(F)F)c2)sc2c1CCC(=O)C2	13.8%
O=C(COc1ccc(/C=C2\C(=O)Nc3ccc(Cl)cc32)cc1)Nc1ccc(Cl)cc1	45.5%
CCN(CC)c1ccc(/C=N/NC(=O)c2ccc(S(N)(=O)=O)cc2)cc1	40.4%
O=C(CSc1nnc(-c2cccs2)n1-c1ccccc1)Nc1ccccc1F	69.3%
COc1ccc(/C=N/NC(=O)CSc2nc(-c3cnccn3)cc(-c3cccs3)c2C#N)cc1OC	60.8%
COc1ccc(C(=O)c2c(N)c(C#N)cn2-c2ccc(Cl)cc2Cl)cc1	98.3%
CC(C)(O)c1cncc(-c2ccc3ncc(C#N)c(N4CCc5cc(F)c(Cl)cc54)c3c2)c1	26.6%
Cc1ccc(CSC2=C(Cl)CN(c3ccc(Cl)cc3)C2=O)cc1	108%
CCc1cc2c(cc1Cl)nc1c(=O)[nH]c(=O)nc-1n2CCOCC(C)(C)C	89.5%
Fc1ccc(-c2cn3c(-c4c[nH]c5ccc(Br)cc45)csc3n2)cc1	81.4%

SMILES	growth
CCNCCOc1ccc(/C(=C(/CC)c2ccc(Cl)cc2)c2ccc(OCCCN(C)C)cc2)cc1	-62.1% (active)
CC[C@]12C=CCN3CC[C@]4(C(=C(C(=O)OC)C1)Nc1cc5c(cc14)[C@@H]1[C@H](O5)[C@@H](O)[C@@]4(CC)CC(C(=O)OC)=C5Nc6cc(O)ccc6[C@@]56CCN1C46)C32 (stereo not given in full)	2.78% (active)
Brc1cccc(-c2cc(-c3cnc4c(c3)OCCO4)n[nH]2)c1	25.3%
N#C/C(=C\c1ccc(-c2ccc(Cl)c(Cl)c2)o1)C(=O)Nc1ncc(Cc2ccc(Cl)cc2)s1	10.8%
Cn1cc(-c2nnc(N)nc2-c2c[nH]c3ccc(Br)cc23)c2cc(Br)ccc21	112%
NS(=O)(=O)c1cccc(Nc2nc(SCC(=O)c3ccc(Cl)cc3)nc3c2CCC3)c1	102%
O=C(CSc1cc[n+](CCCCO)c2ccccc12)n1ccc2ccccc21	99%
CC1=C(C)C(=O)C(Nc2ccc(C)c(C)c2)=C(Br)C1=O	103%
COc1cc2cc(Oc3ccc(NC(=O)c4cc(C(F)(F)F)cc(C(F)(F)F)c4)cc3)c(C)nc2cc1OCCN1CCOCC1	97.2%
CC1=C(C)C(=O)C(Nc2ccc3c(c2)OCCO3)=C(Br)C1=O	107%
COc1ccc(/C=N/NC(=O)CSc2nc(-c3cnccn3)cc(-c3cccs3)c2C#N)cc1	93%
Brc1ccc(-c2cc(-c3ccc4c(c3)OC=CO4)n[nH]2)s1	79.1%
Nn1c(=O)n(-c2cccc(C(F)(F)F)c2)c(=O)c2cc(-c3ccc(F)cc3F)ccc21	17%
COc1cc(C(=O)c2cc(C(C)=O)c3c(C)cccn23)cc(OC)c1OC	104%
CN1CCC[C@]2(C)[C@H]3CC[C@@H]4[C@@H]5[C@H]6OC[C@@]5(CCC6(C)C)CC[C@@]4(C)[C@]3(C)CC[C@H]2C1(C)C	23.2%
NC(N)=NS(=O)(=O)c1ccc(N=Nc2c(N)nn(-c3ccc([N+](=O)[O-])cc3[N+](=O)[O-])c2N)cc1	101%
Cc1cc2nc3c4cc(C#N)ccc4n(CCN(C)C)c3nc2cc1C	-9.39% (active)
COc1ccc(C2CC(c3cccc(OCCCCOc4cccc(C5=NOC(c6ccc(OC)cc6)C5)c4)c3)=NO2)cc1 (stereo not given)	32.9%
CC(C)NC(=O)c1cc(-c2ccc(NC(=O)Nc3ccc(F)cc3)cc2)nc2cccnc12	108%
COc1ccccc1/C=C1\Oc2ccc(O)c(O)c2C1=O	105%
